Test system: HepG2-A16-CD81 hepatocytes
Design: Uninfected hepatocyte viability, CellTiter-Glo luminescence
Conditions: cytotoxicity primary screen, inhibitor

| Structure (SMILES) | HepG2 toxicity primary screen (10uM): inhibition % (n=1) [%] |
| --- | --- |
| COc1cccc(F)c1-c1nc2c(C3CC3)[nH]n(C)c-2n1 [DDD01246655] | 0.271 |
| Cc1ccccc1CN(C)C(=O)CCC1=NC(=C2N=CN=N2)NO1 [DDD01062116] | -42.09 |
| COc1cc2c(cc1-c1nc3c[nH]n(C)c-3n1)OCO2 [DDD01248770] | -8.9 |
| Cc1ccc(CN2CCc3c([nH]c4cc(C5CC5)nn4c3=O)C2)s1 [DDD01058491] | -3.69 |
| Cc1[nH]n(C2CCS(=O)(=O)C2)c(=O)c1Cc1ccccc1Cl (stereo not drawn) [DDD01026964] | -45.665 |
| CCc1c(C)[nH]c2cc(C3CCN(Cc4ccc(F)cc4)C3)nn2c1=O (stereo not drawn) [DDD01060568] | -18.6 |
| Cc1[nH]n(C2CCCC2)c2nc(C(C)(C)CN3CCN(C)CC3)nc1-2 [DDD01248613] | -6.61 |
| CCc1cc(=O)n2nc(C3CCN(C(=O)c4cccnc4)CC3)cc2[nH]1 [DDD01057176] | 7.09 |
| Cn1cc(C(=O)N2CCCC(c3cc(=O)n(C)[nH]3)C2)cn1 (stereo not drawn) [DDD01060486] | -21.6 |
| Cn1nc(C2CC2)c(-c2ccc3c(c2)OCO3)c1N [DDD01074640] | -47.475 |
| CCn1[nH]cc2nc(-c3ccc(OC)c(COC)c3)nc1-2 [DDD01253750] | 6.34 |
| Cn1ccc(C(=O)N2CCCC(c3cc(=O)n(C)[nH]3)C2)n1 (stereo not drawn) [DDD01060541] | -13.7 |
| Cc1[nH]n(Cc2ccc(F)cc2)c2nnc(N)c1-2 [DDD01012470] | 1.11 |
| COCCC(=O)N1Cc2[nH]c3c(C)c(-c4cccs4)nn3c(=O)c2C1 [DDD01056578] | -1.19 |
| CCCc1nn(C)c(N)c1-c1ccc2c(c1)OCO2 [DDD01074641] | -51.45 |
| Cc1[nH]n(C2CCS(=O)(=O)C2)c(=O)c1CCc1ccccc1 (stereo not drawn) [DDD01026977] | -50.25 |
| Cc1[nH]n(C2CCCCC2)c2nc(C(C)(C)CN3CCOCC3)nc1-2 [DDD01254749] | -3.64 |
| CCc1c(C)nn2c(=O)cc(C3CCN(C(=O)c4cnn(C)c4)C3)[nH]c12 (stereo not drawn) [DDD01056908] | 4.85 |
| Fc1cccc(C2=NN=CC2=C2NC(CN3CCOCC3)=NO2)c1 [DDD01244908] | -7.58 |
| COc1cc2c(cc1-c1nc3c[nH]n(C(C)C4CC4)c-3n1)OCO2 (stereo not drawn) [DDD01244142] | 4.82 |

| Structure (SMILES) | HepG2 toxicity primary screen (10uM): inhibition % (n=1) [%] |
| --- | --- |
| CCn1[nH]cc2nc(-c3cc(OC)c(OC)cc3OC)nc1-2 [DDD01254934] | -2.61 |
| COCC(=O)N1Cc2[nH]c3c(C)c(-c4cccs4)nn3c(=O)c2C1 [DDD01056747] | -4.81 |
| CN(Cc1ccc(F)c(F)c1)C(=O)CCC1=NC(=C2N=CN=N2)NO1 [DDD01062114] | -43.56 |
| Cc1cc(=O)n(-c2ccc3nnc(C)n3n2)[nH]1 [DDD01038570] | 9.24 |
| COc1cc2c(cc1-c1nc3c[nH]n(C(C)C)c-3n1)OCO2 [DDD01249461] | -6.85 |
| CC(=O)N1CCCN(C(=O)CCOc2ccc(C(C)C)cc2)CC1 [DDD01298039] | -13 |
| Cc1nnsc1C(=O)N1CCCCC1c1cc2[nH]c(C)c(C)c(=O)n2n1 (stereo not drawn) [DDD01059036] | -5.93 |
| CCCn1ncc(-c2nc3c[nH]n(CC)c-3n2)c1C [DDD01252709] | 4.05 |
| Cc1[nH]n(-c2ccccc2)c2nc(C(C)(C)CN3CCN(C)CC3)nc1-2 [DDD01252143] | -2.13 |
| CCc1c(C)[nH]c2cc(C3CCN(Cc4cccnc4)C3)nn2c1=O (stereo not drawn) [DDD01060570] | -25.4 |
| CCc1c(C)nn2c(=O)cc(C3CCN(C(=O)c4ccn(C)n4)C3)[nH]c12 (stereo not drawn) [DDD01056907] | 7.915 |
| CCn1[nH]cc2nc(-c3cc4c(cc3OC)OCO4)nc1-2 [DDD01244413] | -2.99 |
| CCc1ccc(NC(=O)Nc2c(O)c3ccccc3oc2=O)cc1 [DDD01037337] | 5.95 |
| CSc1cccc(NC(=O)Nc2c(O)c3ccccc3oc2=O)c1 [DDD01037688] | 4.45 |
| CCc1cc(=O)n2nc(C3CCN(C(=O)c4ccccn4)CC3)cc2[nH]1 [DDD01057364] | 2.29 |
| Cc1ncsc1C(=O)N1CCCCC1c1cc2[nH]c(C)c(C)c(=O)n2n1 (stereo not drawn) [DDD01059037] | -8.94 |
| Cc1[nH]n(C2CCS(=O)(=O)C2)c(=O)c1Cc1ccccc1 (stereo not drawn) [DDD01026976] | -44.6 |
| CCc1c(C)[nH]c2cc(C3CCN(Cc4cccc(F)c4)C3)nn2c1=O (stereo not drawn) [DDD01060569] | -6.43 |
| Cc1[nH]n(-c2ccc(F)cc2)c2nnc(N)c1-2 [DDD01065623] | 13.6 |
